From PubChem BioAssay (EPA / NIEHS)
Inconclusive results are not listed. Calls of active or inactive are those of the source. How the source made its calls: active means hit-call score of the fitted dose curve at least 0.9, where 1 is the maximum; inconclusive means response in the unintended direction; inactive means score below 0.9.

How the values were obtained:
[1] = TOX21_p53_BLA_p2_viability: Viability Assessment in the Tox21 HCT-116 p53 Agonism Beta-lactamase Assay, Phase 2 (AID 2283591);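 further: compound exposure lasted 16 h at 37 °C; actives lower the ATP signal meaning cytotoxicity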
In short: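 Cytotoxicity readout: CellTiter-Glo ATP luminescence, 30 min at room temperature, after the beta-lactamase read. Cells were HCT116 exposed 16 h at 37C to compounds pin-transferred at 217-fold dilution from DMSO stocks.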

[2] = target: Cellular tumor antigen p53 (Homo sapiens) (UniProt P04637); experiment: TOX21_p53_BLA_p2_ratio: Tox21 HCT-116 p53 Agonism Beta-lactamase Assay, Ratio, Phase 2 (AID 2283592)
Cellular tumor antigen p53 (Homo sapiens), sequence (P04637 whole entry, looked up): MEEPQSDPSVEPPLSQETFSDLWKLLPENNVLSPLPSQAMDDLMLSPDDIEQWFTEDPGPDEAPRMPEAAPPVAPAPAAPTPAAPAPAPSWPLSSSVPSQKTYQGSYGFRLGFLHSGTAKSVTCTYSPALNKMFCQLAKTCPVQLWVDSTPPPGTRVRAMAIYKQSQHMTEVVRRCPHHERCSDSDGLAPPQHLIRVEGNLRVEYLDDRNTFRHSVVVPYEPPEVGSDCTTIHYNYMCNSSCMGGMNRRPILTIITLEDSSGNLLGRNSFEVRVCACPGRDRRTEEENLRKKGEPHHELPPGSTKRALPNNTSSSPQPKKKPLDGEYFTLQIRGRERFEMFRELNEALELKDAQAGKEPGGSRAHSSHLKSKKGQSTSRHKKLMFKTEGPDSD
In short: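 Human colon HCT116 cells with an inducible p53 beta-lactamase reporter are exposed to test chemicals for 16 h at 37C. Reporter induction is read as the 460/530 nm emission ratio after CCF4-AM loading, normalized to DMSO.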

[3] = TOX21_p53_BLA_p3_viability: Viability Assessment in the Tox21 HCT-116 p53 Agonism Beta-lactamase Assay, Phase 3 (AID 2283593);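 further: cells exposed to compound for 16 h before reading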
In short: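 Cellular ATP was quantified by CellTiter-Glo luminescence, read after 30 min at room temperature. Beforehand, HCT116 cells (4000/well) received compound 5 h post-seeding, 217-fold diluted from DMSO, then incubated 16 h at 37C.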

[4] = target: Cellular tumor antigen p53 (Homo sapiens) (UniProt P04637); experiment: TOX21_p53_BLA_p3_ratio: Tox21 HCT-116 p53 Agonism Beta-lactamase Assay, Ratio, Phase 3 (AID 2283596)
In short: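 HCT116 p53-bla cells (4000/well) given compound in DMSO (217-fold dilution) after 5 h, incubated 16 h at 37C. CCF4-AM substrate 2 h at room temperature; 460/530 nm emission ratio, gain fitted against DMSO.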

[5] = target: Cellular tumor antigen p53 (Homo sapiens) (UniProt P04637); experiment: TOX21_p53_BLA_p4_ratio: Tox21 HCT-116 p53 Agonism Beta-lactamase Assay, Ratio, Phase 4 (AID 2283601)
In short: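 Signal is the blue/green (460nm/530nm) ratio of cleaved versus uncleaved CCF4-AM substrate, read after 2 h substrate loading. Cells were HCT116 carrying the p53-responsive beta-lactamase reporter, dosed 16 h at 37C, 5% CO2; CellTiter-Glo measured in parallel.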

[6] = TOX21_p53_BLA_p4_viability: Viability Assessment in the Tox21 HCT-116 p53 Agonism Beta-lactamase Assay, Phase 4 (AID 2283597);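 further: hits lower the luminescence signal meaning cytotoxicity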
In short: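 Luminescent ATP readout (CellTiter-Glo, 30 min, room temperature) in the same wells as the p53 bla ratio. HCT116 cells were treated for 16 h at 37C with DMSO-dissolved compounds.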

[7] = target: Cellular tumor antigen p53 (Homo sapiens) (UniProt P04637); experiment: TOX21_p53_BLA_p5_ratio: Tox21 HCT-116 p53 Agonism Beta-lactamase Assay, Ratio, Phase 5 (AID 2283599)
In short: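 Beta-lactamase reporter ratio (blue 460 nm over green 530 nm, 405 nm excitation) after 2 h CCF4-AM loading, in HCT-116 cells exposed 16 h at 37 C to compounds pinned at 217-fold dilution. Increases relative to DMSO baseline scored.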

[8] = TOX21_p53_BLA_p5_viability: Viability Assessment in the Tox21 HCT-116 p53 Agonism Beta-lactamase Assay, Phase 5 (AID 2283600)
In short: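 Seeded cells (4000/well) settle 5 h before compound addition. Plates then incubate 16 h at 37C, receive FRET substrate for 2 h, and finally CellTiter-Glo, with luminescence measured after a 30 min room-temperature incubation.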

Measured: AC50

FC(F)OC(F)(F)C(F)Cl (stereo not given)
inactive: [1] | [2] | [3] | [4] | [5]

C=CCC1(C(C)CCC)C(=O)N=C(S)NC1=O (stereo not given)
inactive: [1] | [2] | [3] | [4] | [5]

OC(c1ccccc1)(c1ccccc1)C1CN2CCC1CC2 (stereo not given)
inactive: [1] | [2] | [3] | [6] | [7] | [8] | [5]

COC(=O)C(c1ccccc1)C1CCCCN1 (stereo not given)
inactive: [1] | [2] | [3] | [4] | [7] | [5]

C[C@]12CC[C@@H]3c4ccc(OC(=O)N(CCCl)CCCl)cc4CC[C@H]3[C@@H]1CC[C@@H]2O
active: [2] 24.6 µM | [4] 29 µM | [7] 25.2 µM | [5] 31.9 µM
inactive: [1] | [3]

C=CCc1cc(OC)c2c(c1)OCO2
inactive: [1] | [2] | [3] | [4] | [7] | [5]

N#CC1(N=NC2(C#N)CCCCC2)CCCCC1
inactive: [1] | [2] | [3] | [4] | [7] | [5]

CC(C)[N+](C)(CCC(C(N)=O)(c1ccccc1)c1ccccc1)C(C)C
inactive: [1] | [2] | [3] | [4] | [8] | [5]

CCCC[P+](CC)(CCCC)CCCC (tested in a mixture with another compound)
inactive: [1] | [2] | [3] | [6] | [7] | [8] | [5]

C[N+](C)(C)C
inactive: [1] | [2] | [3] | [6] | [7] | [8]

CCCCCCC#N
inactive: [1] | [2] | [3] | [6] | [7] | [8] | [5]

NC(=O)CN1CCCC1=O
inactive: [1] | [2] | [3] | [4] | [7] | [5]

CNC(C)[C@@H]1CC[C@@H](N)[C@@H](O[C@H]2[C@H](O)[C@@H](O[C@H]3OC[C@](C)(O)[C@H](NC)[C@H]3O)[C@H](N)C[C@@H]2N)O1 (stereo not given in full) (tested in a mixture with another compound)
inactive: [1] | [2] | [3] | [4] | [8]

CC(C)(O)C(Cl)(Cl)Cl
inactive: [1] | [2] | [3] | [4] | [8]

CCBr
inactive: [1] | [2] | [3] | [4] | [8] | [5]

Oc1cccc(Cl)c1
inactive: [1] | [2] | [3] | [4] | [8] | [5]
